High-throughput results deposited in PubChem by The Scripps Research Institute Molecular Screening Center.
This is a sample that favours compounds with a hit; in the whole collection about 4.8% have one here.
DAX1 inh-1 = inhibits human nuclear receptor DAX1 | P51843 | HEK293 Gal4-DAX1 luciferase reporter, luminescence | inhibition, % at 6.75 µM | 340,000 compounds, 0.99% hits;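 active means inhibition above the mean over all tested compounds plus 3 SD, cut at about 4.2% in these data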;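 further: inhibition shows as a rise in luminescence from relieved DAX1 repression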
SMARCA2 activ = increases SMARCA2 function in MMTV reporter cells | MG213 cells, MMTV-luciferase reporter, dexamethasone, overnight | activation, % at 9.1 µM | 370,000 compounds, 1% hits | AID 652017; in the data active means activation above about 7.8%
DAX1 inh-2 = blocks DAX1 repression of SF-1 activated StAR promoter | 370,000 compounds, 1.1% hits | inhibition, % at 6.8 µM | HEK293T StAR-luciferase reporter, SF-1/DAX-1 repression relief;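 active means inhibition above the mean over all tested compounds plus 3 SD, cut at about 3.6% in these data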;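 further: higher inhibition means more luminescence from relief of DAX-1 repression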
hcDAF12 agonist = activators of H. contortus DAF-12 nuclear receptor; 370,000 compounds, 1.4% hits; AID 652067; HEK293 hcDAF-12 lit1-tk-luc reporter, luminescence; 0% DMSO, 100% Δ7-dafachronic acid; activation, % at 6.8 µM;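 active means activation above the mean of all tested compounds plus 3 SD, cut at about 5.5% in these data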
hgDAF12 agonist = agonists of H. glycines DAF-12 nuclear receptor. HEK293 GAL4-hgDAF12 UAS-luciferase reporter, agonist luminescence; normalized to butyrate control. activation, % at 6.8 µM. 370,000 compounds, 1.8% hits;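 active means activation above a cutoff set at the mean of all screened compounds plus 3 SD, cut at about 10% in these data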
ssDAF12 agonist = S. stercoralis DAF-12 activation, primary screen; HEK293 ssDAF-12/GRIP1 lit1-tk-luc reporter, luminescence; % of 3 µM dafachronic acid response; activation, % at 6.8 µM; 370,000 compounds, 1% hits;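 active means activation above the mean over all tested compounds plus 3 SD, cut at about 0.9% in these data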
LXRb hcDAF ctr = counter-screen for hcDAF-12 agonists: agonists of human LXR-beta; shares compounds with hcDAF12 agonist; HEK293 Gal4-LXR tk-luc reporter, luminescence, 24 h; normalized: DMSO 0%, positive control 100%; activation, % at 6.8 µM; 3,400 tested, under 10 active;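 active means mean percent activation of the reporter above a cutoff set as the average over tested compounds plus their standard deviation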
Target sequence (P55055 whole entry, looked up, the tested form may be a part): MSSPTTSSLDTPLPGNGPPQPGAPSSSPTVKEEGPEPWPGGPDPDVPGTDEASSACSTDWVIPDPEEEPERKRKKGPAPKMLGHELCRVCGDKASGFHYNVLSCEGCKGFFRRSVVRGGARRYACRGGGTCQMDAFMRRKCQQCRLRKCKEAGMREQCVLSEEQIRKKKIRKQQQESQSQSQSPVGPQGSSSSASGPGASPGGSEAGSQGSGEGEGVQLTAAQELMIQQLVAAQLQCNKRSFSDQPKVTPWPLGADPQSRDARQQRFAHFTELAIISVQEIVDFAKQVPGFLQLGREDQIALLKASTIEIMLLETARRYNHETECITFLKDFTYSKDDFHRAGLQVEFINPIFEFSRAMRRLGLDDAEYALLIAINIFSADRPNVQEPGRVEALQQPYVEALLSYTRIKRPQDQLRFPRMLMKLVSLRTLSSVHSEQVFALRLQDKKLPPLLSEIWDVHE
hcDAF12 conf = hcDAF-12 agonism, confirmation assay. shares compounds with hcDAF12 agonist. activation, % at 6.8 µM. 3,400 compounds, 61% hits. HEK293 hcDAF-12 lit1-tk-luc reporter, luminescence; % of Δ7-dafachronic acid response;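 active means mean activation across triplicate tests above the threshold derived from the earlier primary screen, cut at about 5.5% in these data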
hgDAF12 conf = confirmation of H. glycines DAF-12 agonists; shares compounds with hgDAF12 agonist; HEK293 GAL4-hgDAF12 luciferase reporter, agonist mode; percent of butyrate response; activation, % at 6.8 µM; 3,300 compounds, 80% hits; AID 743050;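 active means mean activation over triplicate wells above the hit cutoff derived from the earlier primary screen, cut at about 11% in these data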
LXRb DAF12 ctr = LXR-beta agonism as DAF-12 counter-screen; AID 743051; activation, % at 6.8 µM; 3,300 tested, under 10 active; HEK293 Gal4-LXR luciferase reporter, 24 h; shares compounds with hgDAF12 agonist;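 active means mean activation of the triplicate above a set limit carried over from the primary screen, none filed active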
Of the large screens only hits and unclear results are named; the others gave an inactive call (follow-up assays come after a bar, where shown).

O=C(Nc1nc2c(s1)CCCC2)c1ccc(Br)o1	hcDAF12 agonist 13, hgDAF12 agonist 16, ssDAF12 agonist 1.3 | LXRb hcDAF ctr inactive | hcDAF12 conf 10 | hgDAF12 conf 18 | LXRb DAF12 ctr inactive
CCCCCCCCN1C(=O)[C@@H](CC(=O)N2CCN(C(=O)C3CC3)CC2)C[C@@]2(C(=O)OC)C1=C[C@H](C(C)(C)C)O[C@@H]2C	none (no result: DAX1 inh-1)
COc1cccc(C(=O)NC(=S)Nc2ccc(N3CCCC3)cc2)c1	none
CC(=O)c1ccc(NCC2COc3ccccc3O2)c([N+](=O)[O-])c1 (configuration not stated)	hcDAF12 agonist 11, hgDAF12 agonist 23, ssDAF12 agonist 1.4 | LXRb hcDAF ctr inactive | hcDAF12 conf 9.0 | hgDAF12 conf 15 | LXRb DAF12 ctr inactive
COc1ccccc1C(=O)NNC(=O)c1ccccc1F	hcDAF12 agonist 11.3, hgDAF12 agonist 16.3, ssDAF12 agonist 1.5 | LXRb hcDAF ctr inactive | hcDAF12 conf 10.7 | hgDAF12 conf 14.9 | LXRb DAF12 ctr inactive
C[C@@H]1O[C@@H](n2c3ccc(Cl)cc3c3ccc4c5cc(Cl)ccc5[nH]c4c32)[C@H](O)[C@H](O)[C@H]1O	none (no result: DAX1 inh-1)
Clc1cccc(Nc2nc(-c3cccnc3)cs2)c1	DAX1 inh-1 5.4, hcDAF12 agonist 8.9, hgDAF12 agonist 11, ssDAF12 agonist 1.8 | LXRb hcDAF ctr inactive | hcDAF12 conf 11
Cc1[nH]c2ccccc2c1/C=C/c1nc2ccccc2c(=O)[nH]1	DAX1 inh-2 4.4, hcDAF12 agonist 6.9, hgDAF12 agonist 14 | LXRb hcDAF ctr inactive | hcDAF12 conf 5.8 | hgDAF12 conf 18 | LXRb DAF12 ctr inactive
C/C(=C\C(=O)C(F)(F)F)Nc1ccc(C(F)(F)F)cc1	none
Cc1c(C(=O)Nc2nccs2)oc2ccccc12	DAX1 inh-1 4.6, hcDAF12 agonist 15, hgDAF12 agonist 18, ssDAF12 agonist 3.2 | LXRb hcDAF ctr inactive | hcDAF12 conf 13 | hgDAF12 conf 25 | LXRb DAF12 ctr inactive
COC(=O)[C@]12C[C@H](CC(=O)NCC3CCCCC3)C(=O)N(Cc3cccc4ccccc34)C1=C[C@H](C1CCCC1)O[C@@H]2C	none (no result: DAX1 inh-1)
COc1ccc(C2=Nc3ccccc3N(C(=O)c3ccc4ncccc4c3)C2C(=O)NC2CCCC2)cc1 (configuration not stated)	hcDAF12 agonist 9.7, hgDAF12 agonist 18.1, ssDAF12 agonist 2.3 (no result: DAX1 inh-1) | LXRb hcDAF ctr inactive | hcDAF12 conf 10.2 | hgDAF12 conf 11.8 | LXRb DAF12 ctr inactive
c1cncc(-c2noc(-c3ccc4ccccc4c3)n2)c1	hcDAF12 agonist 8.8, hgDAF12 agonist 16.6, ssDAF12 agonist 1.0 | LXRb hcDAF ctr inactive | hcDAF12 conf inactive | hgDAF12 conf 18.6 | LXRb DAF12 ctr inactive
O=C(CSc1nnc(-c2ccccc2)n1-c1ccc(Cl)cc1)c1ccc(Cl)cc1	none (no result: DAX1 inh-1)
O=C(Nc1ccc2c(c1)OCO2)c1ccc2c(c1)OCO2	hcDAF12 agonist 7.3, hgDAF12 agonist 14, ssDAF12 agonist 2.1 | LXRb hcDAF ctr inactive | hcDAF12 conf 9.3 | hgDAF12 conf 15 | LXRb DAF12 ctr inactive
O=C(c1cc(Cl)cc(Cl)c1)N1CCC(Oc2cccnc2)CC1	none (no result: DAX1 inh-1)
CC(=O)NCCC(=O)Nc1nc(-c2ccc3ccccc3c2)cs1	none
C=CCn1c(SCC(=O)Nc2ccc(-c3nc4ccc(C)cc4s3)cc2)nnc1-c1ccccc1	DAX1 inh-2 4.5, hcDAF12 agonist 7.2, hgDAF12 agonist 18.4 | LXRb hcDAF ctr inactive | hcDAF12 conf inactive | hgDAF12 conf inactive | LXRb DAF12 ctr inactive
